These results are taken from PubChem BioAssay (NCI).

What all share (experiment): NCI-60 one-dose screen, 48 h (100 = growth as untreated, 0 = no growth, -100 = all killed)
The subject of one assay is T-47D breast. The settings on record: 10 µM unless noted.
The next assay has as its system BT-549 breast. The settings on record: 10 µM unless noted.
In the next assay the test system is MDA-MB-435 melanoma. To be noted: 10 µM unless noted.
The subject of another assay is SW-620 colon. The settings on record: 10 µM unless noted.
In another assay the test system is MCF7 breast. The settings on record: 10 µM unless noted.
In the next assay the test system is HCT-116 colon. To be noted: 10 µM unless noted.
A further assay deals with HCC-2998 colon. The settings on record: 10 µM.
In another assay the test system is KM12 colon. To be noted: 10 µM unless noted.

The panel holds about 83,000 compounds, 20% with a hit somewhere; the sample as a whole holds those more often.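 Activity criterion: percent growth below 10, measured after cells in 96-well plates were exposed to a single compound concentration for 48 hours.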 Unmarked numbers belong to inactive results. Calls of active or inactive are those of the source.

With `O=C(Cc1ccc(/C=C/C(=O)c2ncc[nH]2)cc1)Nc1ccc(Br)cc1`, the growth in the assay with T-47D breast was 17.5%; in the assay on BT-549 breast it was 20.5%; in the assay on MDA-MB-435 melanoma it was 43.5%; with SW-620 colon it was 2.37% (active); in the assay on MCF7 breast it was 11.8%; in the assay with HCT-116 colon, -40.2% (active). Further, the values for the growth in the assay with HCC-2998 colon and in the assay with KM12 colon were 78.6% and -43.3% (active), respectively.
Turning to `Cn1c(=O)c(F)c(Nc2ccc(I)cc2F)c2c(=O)n(C[C@@H](O)CO)cnc21`, the growth was 63.7% with T-47D breast; 60.6% with BT-549 breast; 44.3% in the assay on MDA-MB-435 melanoma; 21.6% with SW-620 colon; 83.8% in the assay on MCF7 breast; 9.17% (active) in the assay on HCT-116 colon. The growth was -37.7% (active) in the assay with HCC-2998 colon and 19.9% in the assay with KM12 colon.
Consider `CCCCCCCC12Cc3ccccc3C1=Nc1c(c3ccccc3n1C)C2=O` (stereo not given), for which the growth with T-47D breast was 72.4%; in the assay on BT-549 breast, 108%; in the assay with MDA-MB-435 melanoma, 105%; in the assay with SW-620 colon, 97%; in the assay with MCF7 breast it was 80.2%; in the assay on HCT-116 colon, 73.9%. For the same compound, the growth in the assay on HCC-2998 colon is 96.3%; with KM12 colon it was 94.2%.
`CN1CC[C@@H](c2c(O)cc(O)c3c(=O)cc(-c4ccccc4Cl)oc23)[C@@H]1CO`: the growth in the assay on T-47D breast was -8.71% (active); with BT-549 breast, -4.92% (active); with MDA-MB-435 melanoma, -67.9% (active); with SW-620 colon it was 4.02% (active); in the assay with MCF7 breast, 4.7% (active); in the assay on HCT-116 colon, 3.53% (active). Further, the figures for the growth in the assay with HCC-2998 colon and with KM12 colon were -25.8% (active) and 3.84% (active), respectively.
Regarding `C=CC[n+]1c(/C=C2\Sc3ccccc3N2C)sc(-c2ccccc2)c1-c1ccccc1`, the growth is 5.7% (active) with T-47D breast; 11.9% in the assay with BT-549 breast; 5.39% (active) with MDA-MB-435 melanoma; 22.1% in the assay on SW-620 colon; 6.39% (active) in the assay with MCF7 breast; 12% with HCT-116 colon. Also, the growth with HCC-2998 colon is 29.4%; in the assay with KM12 colon, 14%.
As to `COc1ccc(C2CC(=O)c3c(O)c(OC)c(OC)c(OC)c3O2)cc1O` (stereo not given), the growth in the assay on T-47D breast is 65.9%; in the assay with BT-549 breast, 64.6%; with MDA-MB-435 melanoma, -46.9% (active); with SW-620 colon, 20.2%; in the assay with MCF7 breast, 24.8%; with HCT-116 colon, 7.57% (active). In addition, the growth is 12.7% in the assay on HCC-2998 colon and 12.5% in the assay on KM12 colon.
Take `C=CC(=O)Nc1cccc(Nc2nc(Nc3ccc(N4CCN(C(C)=O)CC4)cc3OC)ncc2C(F)(F)F)c1`: the growth is -5.01% (active) in the assay on T-47D breast; 19.7% in the assay on BT-549 breast; 23.1% in the assay on MDA-MB-435 melanoma; 2.57% (active) in the assay with SW-620 colon; 4.41% (active) with MCF7 breast; 12% with HCT-116 colon. In addition, the growth is 34.7% in the assay with HCC-2998 colon and 15.7% in the assay with KM12 colon.
In the case of `Clc1ccc2c(NCCCNCc3ccc4c(c3)OCO4)ccnc2c1`, the growth is -0.471% (active) in the assay with T-47D breast; 51.5% in the assay with BT-549 breast; -34.6% (active) in the assay with MDA-MB-435 melanoma; 28.9% in the assay with SW-620 colon; 31.5% in the assay on MCF7 breast; 36.5% in the assay with HCT-116 colon. Also, the growth with HCC-2998 colon was 5.99% (active); in the assay on KM12 colon it was 65.4%.
As for `c1cc[n+](Cc2c3ccccc3cc3c2ccc2ccccc23)cc1`, the growth with T-47D breast is 30.8%; in the assay with BT-549 breast it was 10.4%; in the assay on MDA-MB-435 melanoma, 51%; in the assay on SW-620 colon, 57.4%; with MCF7 breast it was 31.9%; with HCT-116 colon, 58.1%. The growth in the assay with HCC-2998 colon is 42.8%; in the assay with KM12 colon it was 35.9%.
For the compound `COc1cc(-c2cc(-c3ccc(Nc4ccnc5cc(Cl)ccc45)cc3)nc(N3CCOCC3)n2)cc(OC)c1OC`, the growth with T-47D breast was 12.8%; in the assay on BT-549 breast, 24.4%; with MDA-MB-435 melanoma, -35% (active); with SW-620 colon, 1.68% (active); in the assay on MCF7 breast it was 4.34% (active); with HCT-116 colon, -63.3% (active). In addition, the growth in the assay with HCC-2998 colon was 18.7%; with KM12 colon it was 25.2%.
For `Cc1cccc(NC(=O)[C@@H]2c3ccccc3C(=O)N(c3ccc(Cl)cc3)[C@H]2c2ccc(Cl)cc2)n1`, the growth in the assay with T-47D breast is 41.6%; in the assay on BT-549 breast it was 63.3%; in the assay with MDA-MB-435 melanoma, 46.6%; in the assay with SW-620 colon, 40.6%; in the assay with MCF7 breast it was 40.9%; in the assay with HCT-116 colon, 26.2%. The figures for the growth with HCC-2998 colon and with KM12 colon were 50.6% and 34.5%, respectively.
On to `Cc1nc(NC(=O)N2CCC[C@H]2C(N)=O)sc1-c1ccnc(C(C)(C)C(F)(F)F)c1`, for which the growth was -34.7% (active) in the assay on T-47D breast; 50.2% in the assay with BT-549 breast; 49.3% with MDA-MB-435 melanoma; 41.7% in the assay with SW-620 colon; 13.9% in the assay with MCF7 breast; 26.4% with HCT-116 colon. Also, the growth with HCC-2998 colon was 48.6%; in the assay on KM12 colon, 57.6%.
Turning to `CC(=O)c1c(C)c2cnc(Nc3ccc(N4CCNCC4)cn3)nc2n(C2CCCC2)c1=O`, the growth with T-47D breast was 55.7%; in the assay with BT-549 breast, 50.5%; in the assay on MDA-MB-435 melanoma it was 45.5%; in the assay on SW-620 colon, 27.3%; in the assay on MCF7 breast it was 27.4%; with HCT-116 colon, 10.6%. For the same compound, the values for the growth in the assay with HCC-2998 colon and with KM12 colon were 57.3% and 11.3%, respectively.
As to `C/C(=C(/c1ccc(Cl)cc1)c1ccc(OCCN2CCCC2)cc1)c1ccccc1`, the growth was 72.4% in the assay with T-47D breast; 73.4% in the assay with BT-549 breast; 55.1% in the assay with MDA-MB-435 melanoma; 51.4% in the assay with SW-620 colon; 33.8% in the assay on MCF7 breast; 47.4% with HCT-116 colon. The growth in the assay on HCC-2998 colon is 84.7%; in the assay with KM12 colon it was 25.6%.
As to `Nc1c(Cl)cccc1[N+](=O)[O-]`, the growth in the assay with T-47D breast was 110%; in the assay with BT-549 breast, 114%; in the assay on MDA-MB-435 melanoma, 105%; in the assay on SW-620 colon it was 94.6%; in the assay with MCF7 breast it was 99.1%; in the assay on HCT-116 colon, 112%. The growth in the assay on HCC-2998 colon was 105%; in the assay on KM12 colon, 107%.
